Measurements published in PubChem BioAssay (NCATS).
Results filed as inconclusive are left out. The source made the active and inactive calls. Calls follow the shape of the dose curve; as a rule, active = well fitted curve in the direction sought with a large enough effect; inconclusive = small, poorly fitted or top-dose-only effect, or another doubt; inactive = no such curve, though single readings can be large; an effect the other way counts as inactive or inconclusive.

Columns and labels:
[1] = Confirmation and Secondary Assay for Modulators of Hemoglobin Beta Chain Splicing at IVS2 654 locus (AID 910); conditions: HeLa EGFP-654 splicing reporter, GFP fluorescence, 48 h; series mostly up to 38.3 µM;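 also: HeLa cells stably carrying EGFP split by mutant beta-globin IVS2-654 intron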
Procedure, shortened: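 HeLa cells stably expressing EGFP interrupted by β-globin IVS2-654 intron, seeded overnight in Opti-MEM/2% FCS, then treated 2 days at 37 °C. Restored splicing read as total peak GFP intensity per well by laser scanning cytometry (488 nm excitation, 500–520 nm emission); 500 nM antisense PNA as control.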

[2] = test system: ATS95; test: qHTS profiling for inhibitors of Plasmodium falciparum proliferation (AID 504749); also: nearly all actives have a fitted effect of over 60% in size; conditions: P. falciparum in erythrocytes, SYBR Green DNA, 72 h; series mostly up to 28.7 µM
Procedure, shortened: (§1)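 Each compound contacts P. falciparum-infected red blood cells for 72 h at 37 C; lysis buffer (Tris, EDTA, saponin, Triton X, SYBR Green I) is added and fluorescence measured next morning; values normalized to controls.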

[3] = test system: CP192; test: as above; conditions: P. falciparum in erythrocytes, SYBR Green DNA, 72 h; series mostly up to 28.7 µM
Procedure, shortened: as §1

[4] = test system: CP194; test: as above; conditions: P. falciparum in erythrocytes, SYBR Green DNA, 72 h; series mostly up to 28.7 µM
Procedure, shortened: as §1

[5] = test system: CP201; test: as above; conditions: P. falciparum in erythrocytes, SYBR Green DNA, 72 h; series mostly up to 28.7 µM
Procedure, shortened: as §1

[6] = test system: CP247; test: as above; conditions: P. falciparum in erythrocytes, SYBR Green DNA, 72 h; series mostly up to 28.7 µM
Procedure, shortened: as §1

[7] = test system: CP262; test: as above; conditions: P. falciparum in erythrocytes, SYBR Green DNA, 72 h; series mostly up to 28.7 µM
Procedure, shortened: as §1

[8] = test system: CP266; test: as above; conditions: P. falciparum in erythrocytes, SYBR Green DNA, 72 h; series mostly up to 28.7 µM
Procedure, shortened: as §1

[9] = test system: CP268; test: as above; conditions: P. falciparum in erythrocytes, SYBR Green DNA, 72 h; series mostly up to 28.7 µM
Procedure, shortened: as §1

[10] = test system: CP269; test: as above; conditions: P. falciparum in erythrocytes, SYBR Green DNA, 72 h; series mostly up to 28.7 µM
Procedure, shortened: as §1

[11] = test system: CP291; test: as above; conditions: P. falciparum in erythrocytes, SYBR Green DNA, 72 h; series mostly up to 28.7 µM
Procedure, shortened: as §1

[12] = test system: CP297; test: as above; conditions: P. falciparum in erythrocytes, SYBR Green DNA, 72 h; series mostly up to 28.7 µM
Procedure, shortened: as §1

[13] = test system: CP305; test: as above; conditions: P. falciparum in erythrocytes, SYBR Green DNA, 72 h; series mostly up to 28.7 µM
Procedure, shortened: as §1

[14] = test system: CP325; test: as above; conditions: P. falciparum in erythrocytes, SYBR Green DNA, 72 h; series mostly up to 28.7 µM
Procedure, shortened: as §1

[15] = test system: DIV17; test: as above; conditions: P. falciparum in erythrocytes, SYBR Green DNA, 72 h; series mostly up to 28.7 µM
Procedure, shortened: as §1

[16] = test system: FAB9; test: as above; conditions: P. falciparum in erythrocytes, SYBR Green DNA, 72 h; series mostly up to 28.7 µM
Procedure, shortened: as §1

[17] = test system: JCK; test: as above; conditions: P. falciparum in erythrocytes, SYBR Green DNA, 72 h; series mostly up to 28.7 µM
Procedure, shortened: as §1

[18] = test system: PAD; test: as above; conditions: P. falciparum in erythrocytes, SYBR Green DNA, 72 h; series mostly up to 28.7 µM
Procedure, shortened: as §1

[19] = test system: PC49; test: as above; conditions: P. falciparum in erythrocytes, SYBR Green DNA, 72 h; series mostly up to 28.7 µM
Procedure, shortened: as §1

[20] = test system: TAB109; test: as above; conditions: P. falciparum in erythrocytes, SYBR Green DNA, 72 h; series mostly up to 28.7 µM
Procedure, shortened: as §1

Measured: Potency

COc1ccccc1-c1ccc2ncnc(NCc3cccnc3)c2c1
inactive: [1]

CN(C)c1ccc(-c2nc(Nc3ccncc3)c3ccccc3n2)cc1
inactive: [1]

O=C(O)[C@@H](O)[C@@H](O)[C@H](O)C(=O)CO
not listed: [1]
inactive: all other assays above

CC1(C)S[C@@H]2[C@H](NC(=O)Cc3ccccc3)C(=O)N2[C@@H]1C(=O)O
not listed: [1]
inactive: all other assays above

C[C@H](CCC(=O)O)[C@H]1CC[C@@H]2[C@H]3[C@@H](C[C@@H](O)[C@]21C)[C@]1(C)CC[C@H](O)C[C@@H]1C[C@@H]3O
not listed: [1] | [2]
inactive: all other assays above
